Records with an inconclusive call do not appear. The source made the active and inactive calls. Calls come from the whole dose curve; as a rule, active = well fitted cell-killing curve with a large enough effect; inconclusive = small, poorly fitted or top-dose-only effect, or effect the other way; inactive = no such curve, though single readings can be large or run the other way.
The compounds below were run on JEG-3 (assay: Confirmatory qHTS for gynecologic anti-cancer compounds from libraries of approved drugs and bioactive compounds). Conditions: gynecologic cancer cell panel viability, ATPlite luminescence, 48 h; series mostly up to 57.6 µM.
Outline: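 1,000 cells/well; 16 h pre-incubation 37 C, 5% CO2; pin-transferred cpd in DMSO, 11 conc (1:3), 57.5 uM–0.977 nM; 48 h; ATPlite, 15 min RT; luminescence → IC50.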
Note: nearly all actives have a fitted effect of over 55% in size.
Potency is the fitted concentration of half-maximal effect.

Question: How did the Potency turn out when `NC(=O)c1cnc(-c2ccc(C3(N)CCC3)cc2)c(-c2ccccc2)c1` was run?
Answer: The Potency was 30.6 µM (active).

Question: How did the Potency turn out when `Cc1ccc(C(N)=O)cc1Nc1nccc(-c2cn(C(C)C)c3cnccc23)n1` was run?
Answer: The Potency was 7.69 µM (active).

Question: For `CCc1nc(C(N)=O)c(Nc2ccc(N3CCC(N4CCN(C)CC4)CC3)c(OC)c2)nc1NC1CCOCC1`, which Potency is on record?
Answer: The Potency was “inactive”.

Question: With `COc1cccc2c1C(=O)c1c(O)c3c(c(O)c1C2=O)C[C@@](O)(C(=O)CO)C[C@@H]3O[C@H]1C[C@H](N)[C@H](O[C@@H]2CCCCO2)[C@H](C)O1` as the compound, how does the Potency read?
Answer: The Potency was 13.7 µM (active).

Question: `CO[C@@]12[C@H](COC(N)=O)C3=C(C(=O)C(C)=C(N)C3=O)N1C[C@@H]1N[C@@H]12` was tested. Which Potency did it give?
Answer: The Potency was “inactive”.

Question: Which Potency does the source give for `NC(=O)c1ccc2nc(-c3ccc(Oc4ccc(Cl)cc4)cc3)[nH]c2c1` here?
Answer: Its Potency is 21.7 µM (active).

Question: How did the Potency turn out when `CC(C)C[C@H](NC(=O)[C@@H](NC(=O)c1cccc(-c2ccccc2)n1)[C@@H](C)O)B(O)O` was run?
Answer: Its Potency is 1.53 µM (active).

Question: For `CC(C)CC(=O)Nc1n[nH]c2c1CN(C(=O)C1CCN(C)CC1)C2(C)C`, which Potency is on record?
Answer: Its Potency is 1.09 µM (active).

Question: For `Cn1cnc([N+](=O)[O-])c1Sc1ncnc2nc[nH]c12`, which Potency is on record?
Answer: Its Potency is 8.63 µM (active).

Question: For `COC(=O)c1ccc2c(C(=Nc3ccc(N(C)C(=O)CN4CCN(C)CC4)cc3)c3ccccc3)c(O)[nH]c2c1`, which Potency is on record?
Answer: Its Potency is “inactive”.

Question: How did the Potency turn out when `Cn1cnc2c(F)c(Nc3ccc(Br)cc3Cl)c(C(=O)NOCCO)cc21` was run?
Answer: Its Potency is “inactive”.

Question: Which Potency does the source give for `COc1cc2c(Oc3ccc(-c4cnc(Nc5ccc(F)cc5)n(C)c4=O)cc3F)ccnc2cc1OCCCN1CCOCC1` here?
Answer: The Potency was “inactive”.

Question: For `Cc1ccccc1C(OCCN(C)C)c1ccccc1` (stereo not drawn), which Potency is on record?
Answer: Its Potency is “inactive”.

Question: For `CS(=O)(=O)c1ccc(C(=O)Nc2ccc(Cl)c(-c3ccccn3)c2)c(Cl)c1`, which Potency is on record?
Answer: Its Potency is “inactive”.

Question: Which Potency does the source give for `COc1ccc(-c2cc3nccn3c(Nc3ncccc3C(N)=O)n2)cc1OC` here?
Answer: The Potency was 12.2 µM (active).

Question: With `O=C(/C=C/c1cccc(S(=O)(=O)Nc2ccccc2)c1)NO` as the compound, how does the Potency read?
Answer: The Potency was 1.19 µM (active).

Question: For `O=C(c1ccc(/C=C/c2n[nH]c3ccccc23)cc1)N1CCNCC1`, which Potency is on record?
Answer: The Potency was 24.3 µM (active).

Question: With `CCN(CC)CCCC(C)Nc1c2ccc(Cl)cc2nc2ccc(OC)cc12` (stereo not drawn) as the compound, how does the Potency read?
Answer: Its Potency is 43.2 µM (active).

Question: Which Potency does the source give for `CC(C)(C)C(=O)OCOP(=O)(COCCn1cnc2c(N)ncnc21)OCOC(=O)C(C)(C)C` here?
Answer: Its Potency is 2.43 µM (active).

Question: `O=C(Nc1cn[nH]c1-c1nc2ccc(CN3CCOCC3)cc2[nH]1)NC1CC1` was tested. Which Potency did it give?
Answer: Its Potency is 12.2 µM (active).

Question: Which Potency does the source give for `CN(C)C(CCOc1cccc2ccccc12)c1ccccc1` (stereo not drawn) here?
Answer: The Potency was “inactive”.

Question: With `N=C(N)c1ccc(OCCCCCOc2ccc(C(=N)N)cc2)cc1` as the compound, how does the Potency read?
Answer: The Potency was 3.43 µM (active).

Question: Which Potency does the source give for `CC[C@@]1(O)C(=O)OCc2c1cc1n(c2=O)Cc2cc3c(CN(C)C)c(O)ccc3nc2-1` here?
Answer: Its Potency is 1.09 µM (active).

Question: With `CCC1C(=O)N(C)c2cnc(Nc3ccc(C(=O)NC4CCC(N5CCN(CC6CC6)CC5)CC4)cc3OC)nc2N1C(C)C` (stereo not drawn) as the compound, how does the Potency read?
Answer: Its Potency is 0.0611 µM (active).

Question: How did the Potency turn out when `CNC(=O)c1ccccc1Sc1ccc2c(/C=C/c3ccccn3)n[nH]c2c1` was run?
Answer: Its Potency is 13.7 µM (active).

Question: `Nc1ncn([C@@H]2O[C@H](CO)[C@@H](O)[C@H]2O)c(=O)n1` was tested. Which Potency did it give?
Answer: The Potency was “inactive”.

Question: With `Nc1ccc(-c2ccc3ncc4ccc(=O)n(-c5cccc(C(F)(F)F)c5)c4c3c2)cn1` as the compound, how does the Potency read?
Answer: The Potency was 2.43 µM (active).

Question: How did the Potency turn out when `CNC(=O)CN1CCC(Oc2cc3c(Nc4cccc(Cl)c4F)ncnc3cc2OC)CC1` was run?
Answer: The Potency was “inactive”.

Question: Which Potency does the source give for `CCCC(=O)O[C@]1(C(=O)CCl)[C@@H](C)C[C@H]2[C@@H]3CCC4=CC(=O)C=C[C@]4(C)[C@@]3(F)C(=O)C[C@@]21C` here?
Answer: Its Potency is 10.9 µM (active).

Question: Which Potency does the source give for `CC(C)n1nc(-c2cc3cc(O)ccc3[nH]2)c2c(N)ncnc21` here?
Answer: The Potency was 17.2 µM (active).

Question: Which Potency does the source give for `CCCCN(CCCC)CC(O)c1cc(Cl)cc2c1-c1ccc(Cl)cc1/C2=C/c1ccc(Cl)cc1` (stereo not drawn) here?
Answer: Its Potency is “inactive”.

Question: Which Potency does the source give for `CN(NC(=O)CC(=O)NN(C)C(=S)c1ccccc1)C(=S)c1ccccc1` here?
Answer: The Potency was 0.109 µM (active).

Question: For `Nc1nccc(Oc2ccc(NC(=O)c3c[nH]cc(-c4ccc(F)cc4)c3=O)cc2F)c1Cl`, which Potency is on record?
Answer: Its Potency is 4.32 µM (active).

Source: PubChem BioAssay AID1345085 (National Center for Advancing Translational Sciences (NCATS), 2018)
